Data reported in PubChem BioAssay (EPA / NIEHS).
Inconclusive results are not listed. Calls of active or inactive are those of the source. Rule for the calls, unless noted: active = hit-call score of the fitted dose curve at least 0.9, where 1 is the maximum; inactive = score below 0.9.

Assays:
[1] = read-out: Macrophage colony-stimulating factor (MCSF), CSF1 (gene 1435); assay: BSK_LPS_MCSF: BioMAP Diversity Plus: LPS Assay for Macrophage colony-stimulating factor (MCSF) Biomarker Activity (AID 2283083); details: primary human HUVEC with PBMC; actives raise or lower the signal
Outline: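 Compound is added to a human vascular primary co-culture of umbilical vein endothelium and blood mononuclear cells. After 24 h, M-CSF is quantified by ELISA. Signal changes are fitted in both directions against DMSO.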

[2] = read-out: Tissue Factor, F3 (gene 2152); assay: BSK_LPS_TissueFactor: BioMAP Diversity Plus: LPS Assay for Tissue Factor Biomarker Activity (AID 2283084); details: primary human HUVEC with PBMC; actives raise or lower the signal
Outline: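 In this co-culture system of umbilical vein endothelium with PBMC, stimulated with LPS, cell-surface CD142 is detected by ELISA at 24 h. Endpoint values derive from bidirectional fitting, DMSO serving as baseline.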

[3] = read-out: Tumor necrosis factor (Homo sapiens) (UniProt P01375); assay: BSK_LPS_TNFa: BioMAP Diversity Plus: LPS Assay for Tumour Necrosis Factor alpha (TNFa) Biomarker Activity (AID 2283085); details: primary human HUVEC with PBMC; actives raise or lower the signal;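 for AC50: TNFa protein level quantified by ELISA in the co-culture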
Outline: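 HUVEC/PBMC co-culture, LPS-stimulated; 24 h post-dose; TNFa by ELISA; gain or loss of signal fitted bidirectionally vs DMSO baseline.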

[4] = read-out: Vascular cell adhesion molecule 1 (VCAM1), VCAM1 (gene 7412); assay: BSK_LPS_VCAM1: BioMAP Diversity Plus: LPS Assay for Vascular cell adhesion molecule 1 (VCAM1) Biomarker Activity (AID 2283086); details: primary human HUVEC with PBMC; actives raise or lower the signal
Outline: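 ELISA read-out of VCAM-1 at 24 h post-dosing in an LPS-driven HUVEC/PBMC primary human co-culture; gain or loss of signal fitted bidirectionally against DMSO baseline. Cytotoxicity tracked in parallel cultures by SRB total-protein staining.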

[5] = read-out: CD38, CD38 (gene 952); assay: BSK_SAg_CD38: BioMAP Diversity Plus: SAg Assay for CD38 Biomarker Activity (AID 2283087); details: primary human HUVEC with PBMC; actives raise or lower the signal
Outline: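 Measures CD38 on a human endothelial/PBMC co-culture driven by SEB and TSST-1, 24 h after compound exposure, using ELISA with fluorescence detection; DMSO defines baseline for bidirectional curve fitting.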

[6] = read-out: CD40, CD40 (gene 958); assay: BSK_SAg_CD40: BioMAP Diversity Plus: SAg Assay for CD40 Biomarker Activity (AID 2283088); details: primary human HUVEC with PBMC; actives raise or lower the signal
Outline: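 Fluorescence ELISA read-out of CD40 from umbilical vein endothelium plus peripheral blood mononuclear cells, sampled 24 h after dosing. Values come from bidirectional curve fitting with DMSO as baseline.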

[7] = read-out: CD69, CD69 (gene 969); assay: BSK_SAg_CD69: BioMAP Diversity Plus: SAg Assay for CD69 Biomarker Activity (AID 2283089); details: primary human HUVEC with PBMC; actives raise or lower the signal;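 for AC50: cell surface CD69 protein quantified by ELISA with fluorescence detection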
Outline: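 Values derive from bidirectional fitting relative to DMSO vehicle. Cells: umbilical vein endothelium plus peripheral blood mononuclear cells, treated 24 h before fluorescent ELISA for CD69.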

[8] = read-out: E-selectin (Homo sapiens) (UniProt P16581); assay: BSK_SAg_Eselectin: BioMAP Diversity Plus: SAg Assay for Eselectin Biomarker Activity (AID 2283091); details: primary human HUVEC with PBMC; actives raise or lower the signal
Outline: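 Primary human endothelial cells and peripheral blood mononuclear cells were co-cultured and exposed to chemical for 24 hours. E-selectin levels were then quantified by ELISA, with bidirectional curve fitting normalised to DMSO controls.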

[9] = read-out: Monokine induced gamma interferon (MIG), CXCL9 (gene 4283); assay: BSK_SAg_MIG: BioMAP Diversity Plus: SAg Assay for Monokine induced gamma interferon (MIG) Biomarker Activity (AID 2283092); details: primary human HUVEC with PBMC; actives raise or lower the signal
Outline: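 Values reflect bidirectional fitting of ELISA-measured MIG against DMSO vehicle, taken 24 h after dosing of a co-culture of human umbilical vein endothelial cells and peripheral blood mononuclear cells.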

[10] = BSK_SAg_PBMCCytotoxicity: PBMC Cytotoxicity Assessment in the BioMAP Diversity Plus: SAg Assay (AID 2283093); details: primary human HUVEC with PBMC;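 note: fitted both ways against DMSO so a hit may be loss or gain of signal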;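 for AC50: PBMC superantigen activated with SEB plus TSST-1 one hour after compound addition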
Outline: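 PBMC viability by Alamar Blue reduction, fluorescence read at 546/580 nm after 6 h dye exposure. Cells were dosed 1 h before SEB plus TSST-1 activation (20 ng/mL final each), then held 90 h; endothelial/PBMC human co-culture.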

[11] = read-out: Interleukin-8 (IL8), CXCL8 (gene 3576); assay: BSK_SAg_IL8: BioMAP Diversity Plus: SAg Assay for Interleukin-8 (IL8) Biomarker Activity (AID 2283094); details: primary human HUVEC with PBMC; actives raise or lower the signal
Outline: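 HUVEC/PBMC co-culture, 24 h post-dose; IL-8 by ELISA. Gain or loss of signal fitted bidirectionally vs DMSO baseline.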

[12] = BSK_SAg_Proliferation: Cell Proliferation Assessment in the BioMAP Diversity Plus: SAg Assay (AID 2283095); details: primary human HUVEC with PBMC;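 note: relative cell number as total protein by SRB absorbance in sub-confluent culture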
Outline: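 HUVEC/PBMC co-culture, 96-well. TCA-fixed (10%), 0.1% SRB stain, A560 at 96 h. Protein content used as viability readout; bidirectional fitting vs DMSO control.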

[13] = BSK_SAg_SRB: Viability Assessment in the BioMAP Diversity Plus: SAg Assay (AID 2283096); details: primary human HUVEC with PBMC;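 note: cells read one day after compound addition; hits may be either gain or loss of signal compared with DMSO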
Outline: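 Compounds were added to a human vascular co-culture of umbilical vein endothelium and PBMC. After 24 h, parallel cultures were fixed with 10% TCA, stained with 0.1% sulforhodamine B and read at 560 nm. Gain or loss of signal was fitted relative to DMSO.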

[14] = read-out: Monocyte Chemoattractant Protein-1 (MCP1), CCL2 (gene 6347); assay: BSK_SAg_MCP1: BioMAP Diversity Plus: SAg Assay for Monocyte Chemoattractant Protein-1 (MCP1) Biomarker Activity (AID 2283090); details: primary human HUVEC with PBMC; actives raise or lower the signal
Outline: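 Values derive from bidirectional fitting of ELISA-measured MCP1 against DMSO controls. Readings were taken 24 h after dosing human vascular endothelial cells co-cultured with peripheral blood mononuclear cells under superantigen stimulation.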

[15] = biological target: human CYP19A1, CYP19A1 (gene 1588) (UniProt P11511); assay: NVS_ADME_hCYP19A1: NovaScreen (NVS) CYP450-related Enzyme Activity (ADME) Assay for human CYP19A1 (AID 2283098; active = hit-call score of the fitted dose curve at least 0.9, where 1 is the maximum)
Outline: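 Fluorescence intensity read-out; activity taken as signal loss relative to acetonitrile vehicle. Extracted enzyme, specific substrate, no cells, 0.5 h exposure. Duplicate single-point screen at 10 uM, then concentration–response follow-up for actives.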

[16] = biological target: human CYP2D6, CYP2D6 (gene 1565) (UniProt P10635); assay: NVS_ADME_hCYP2D6: NovaScreen (NVS) CYP450-related Enzyme Activity (ADME) Assay for human CYP2D6 (AID 2283107; active = hit-call score of the fitted dose curve at least 0.9, where 1 is the maximum)
Outline: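 Compounds were first tested in duplicate at 10 uM against recombinant enzyme produced in insect cells, with substrate turnover measured by fluorescence after 1 hour. Decreased signal, referenced to acetonitrile vehicle, was taken as reduced enzyme activity. Active chemicals went on to concentration-response testing.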

Measured: AC50

Sequence of Tumor necrosis factor (Homo sapiens) (P01375 whole entry, looked up): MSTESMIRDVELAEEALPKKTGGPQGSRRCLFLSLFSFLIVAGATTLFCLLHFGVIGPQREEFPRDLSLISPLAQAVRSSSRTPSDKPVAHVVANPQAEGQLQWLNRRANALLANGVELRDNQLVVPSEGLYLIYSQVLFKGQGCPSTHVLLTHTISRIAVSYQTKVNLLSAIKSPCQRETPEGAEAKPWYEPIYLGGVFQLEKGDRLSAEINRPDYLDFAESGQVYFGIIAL
Sequence of E-selectin (Homo sapiens) (P16581 whole entry, looked up): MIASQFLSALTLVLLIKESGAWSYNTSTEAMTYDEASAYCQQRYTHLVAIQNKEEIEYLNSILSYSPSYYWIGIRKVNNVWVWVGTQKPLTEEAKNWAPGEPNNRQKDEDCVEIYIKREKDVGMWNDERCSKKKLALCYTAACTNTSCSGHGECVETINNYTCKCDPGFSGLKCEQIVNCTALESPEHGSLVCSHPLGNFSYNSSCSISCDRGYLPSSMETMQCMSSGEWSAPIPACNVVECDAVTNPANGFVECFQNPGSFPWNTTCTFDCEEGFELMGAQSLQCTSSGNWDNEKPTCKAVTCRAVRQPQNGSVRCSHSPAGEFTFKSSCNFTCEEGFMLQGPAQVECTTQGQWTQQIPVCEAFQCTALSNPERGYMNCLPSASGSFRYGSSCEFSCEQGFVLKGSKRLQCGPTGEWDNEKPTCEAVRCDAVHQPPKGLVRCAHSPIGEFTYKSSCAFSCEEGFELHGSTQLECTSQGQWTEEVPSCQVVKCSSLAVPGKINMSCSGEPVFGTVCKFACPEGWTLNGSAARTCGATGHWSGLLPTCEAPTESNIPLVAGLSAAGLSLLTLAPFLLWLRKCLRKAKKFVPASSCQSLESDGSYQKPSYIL
Sequence of human CYP2D6, CYP2D6 (gene 1565) (P10635 whole entry, looked up): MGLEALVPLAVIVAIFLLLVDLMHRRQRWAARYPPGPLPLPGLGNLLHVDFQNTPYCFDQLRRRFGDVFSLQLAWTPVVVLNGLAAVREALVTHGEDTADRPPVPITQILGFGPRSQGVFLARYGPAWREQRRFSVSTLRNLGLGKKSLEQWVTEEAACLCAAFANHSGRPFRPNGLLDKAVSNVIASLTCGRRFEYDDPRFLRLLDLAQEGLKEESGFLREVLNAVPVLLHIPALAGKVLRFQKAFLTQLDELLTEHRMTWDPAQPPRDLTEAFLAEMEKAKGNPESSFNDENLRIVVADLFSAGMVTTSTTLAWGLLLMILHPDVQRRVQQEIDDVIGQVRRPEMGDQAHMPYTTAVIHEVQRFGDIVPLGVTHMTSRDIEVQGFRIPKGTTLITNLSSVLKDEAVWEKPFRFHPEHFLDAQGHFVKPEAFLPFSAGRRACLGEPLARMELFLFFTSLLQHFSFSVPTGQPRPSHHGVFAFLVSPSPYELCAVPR
Sequence of human CYP19A1, CYP19A1 (gene 1588) (P11511 whole entry, looked up): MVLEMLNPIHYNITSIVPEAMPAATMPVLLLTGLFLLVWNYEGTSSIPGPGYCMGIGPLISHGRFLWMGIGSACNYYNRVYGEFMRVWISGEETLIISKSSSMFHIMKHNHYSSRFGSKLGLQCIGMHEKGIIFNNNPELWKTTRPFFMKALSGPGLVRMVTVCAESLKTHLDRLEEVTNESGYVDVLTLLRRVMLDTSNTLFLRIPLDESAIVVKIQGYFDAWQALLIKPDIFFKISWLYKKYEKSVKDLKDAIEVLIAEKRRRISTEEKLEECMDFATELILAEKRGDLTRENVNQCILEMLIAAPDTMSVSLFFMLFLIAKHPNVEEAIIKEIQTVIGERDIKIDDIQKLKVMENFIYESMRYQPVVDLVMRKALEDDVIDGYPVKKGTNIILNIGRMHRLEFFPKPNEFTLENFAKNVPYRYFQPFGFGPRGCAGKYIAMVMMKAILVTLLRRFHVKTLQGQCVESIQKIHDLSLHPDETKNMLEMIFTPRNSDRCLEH

CC(=O)S[C@H](C(=O)N[C@H]1Cc2ccccc2[C@H]2CCC[C@@H](C(=O)O)N2C1=O)C(C)C
active: [12] 7.81 µM
not listed: [14] | [15] | [16]
inactive: all other assays above

CN(C)C(=O)NC1(c2ccccc2)CCN(CC[C@@]2(c3ccc(F)c(F)c3)CN(C(=O)c3ccccc3)CCO2)CC1
active: [12] 26.1 µM
not listed: [14] | [15] | [16]
inactive: all other assays above

Nc1nc(=S)c2[nH]cnc2[nH]1
active: [12] 13.5 µM
not listed: [15] | [16]
inactive: all other assays above

CCCCC(CC)COP(=O)(OCC(CC)CCCC)OCC(CC)CCCC (stereo not given)
active: [3] 5.46 µM | [10] 0.197 µM | [12] 5.3 µM | [13] 5.38 µM
not listed: [15] | [16]
inactive: all other assays above

O=C(N[C@@H](c1ccccc1)[C@@H]1CCCCN1)c1cccc(C(F)(F)F)c1Cl
active: [4] 20 µM | [5] 20 µM | [6] 20 µM | [7] 20 µM | [14] 23.4 µM | [8] 12.3 µM | [10] 20 µM | [11] 14.3 µM | [12] 14.4 µM | [13] 26.5 µM | [16] 1.06 µM
inactive: [1] | [2] | [3] | [9] | [15]

O=C(O)c1cccnc1
not listed: [14] | [15] | [16]
inactive: all other assays above

Cn1cnc2c1c(=O)[nH]c(=O)n2C
not listed: [14] | [15] | [16]
inactive: all other assays above

COC(=O)CCCC(=O)OC
not listed: [15] | [16]
inactive: all other assays above
